# The supplement of paper PMC3334620
# Whole data set: some 33,000 sequences, median “E-score (-0.5 to 0.5)” near -0.054, cut for the highest 2% near 0.39. For the sample, the highest values were picked, then their nearest neighbours and some sequences at random.
# Molecular target: Ylr278c (UniProt Q05854)
# Experiment: PBM E-score (8-mer binding enrichment) (E-score (-0.5 to 0.5)); higher = stronger / more preferred TF binding
# Conditions: protein concentration: 200 nM; construct: GST-DNA-binding domain
# How it was run: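 PURExpress in vitro transcription/translation supplied GST-tagged yeast transcription factors, either full-length or DNA-binding domain. Applied at about 100-200 nM to universal all-10-mer Agilent arrays double-stranded by primer extension, the bound protein was detected with fluorescent anti-GST. E-scores, modified Wilcoxon-Mann-Whitney statistics, were given by the Universal PBM Analysis Suite to ungapped eight-base words pooled with their reverse complements after masliner normalisation.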
# Chain of UniProt Q05854 (Q05854 whole entry): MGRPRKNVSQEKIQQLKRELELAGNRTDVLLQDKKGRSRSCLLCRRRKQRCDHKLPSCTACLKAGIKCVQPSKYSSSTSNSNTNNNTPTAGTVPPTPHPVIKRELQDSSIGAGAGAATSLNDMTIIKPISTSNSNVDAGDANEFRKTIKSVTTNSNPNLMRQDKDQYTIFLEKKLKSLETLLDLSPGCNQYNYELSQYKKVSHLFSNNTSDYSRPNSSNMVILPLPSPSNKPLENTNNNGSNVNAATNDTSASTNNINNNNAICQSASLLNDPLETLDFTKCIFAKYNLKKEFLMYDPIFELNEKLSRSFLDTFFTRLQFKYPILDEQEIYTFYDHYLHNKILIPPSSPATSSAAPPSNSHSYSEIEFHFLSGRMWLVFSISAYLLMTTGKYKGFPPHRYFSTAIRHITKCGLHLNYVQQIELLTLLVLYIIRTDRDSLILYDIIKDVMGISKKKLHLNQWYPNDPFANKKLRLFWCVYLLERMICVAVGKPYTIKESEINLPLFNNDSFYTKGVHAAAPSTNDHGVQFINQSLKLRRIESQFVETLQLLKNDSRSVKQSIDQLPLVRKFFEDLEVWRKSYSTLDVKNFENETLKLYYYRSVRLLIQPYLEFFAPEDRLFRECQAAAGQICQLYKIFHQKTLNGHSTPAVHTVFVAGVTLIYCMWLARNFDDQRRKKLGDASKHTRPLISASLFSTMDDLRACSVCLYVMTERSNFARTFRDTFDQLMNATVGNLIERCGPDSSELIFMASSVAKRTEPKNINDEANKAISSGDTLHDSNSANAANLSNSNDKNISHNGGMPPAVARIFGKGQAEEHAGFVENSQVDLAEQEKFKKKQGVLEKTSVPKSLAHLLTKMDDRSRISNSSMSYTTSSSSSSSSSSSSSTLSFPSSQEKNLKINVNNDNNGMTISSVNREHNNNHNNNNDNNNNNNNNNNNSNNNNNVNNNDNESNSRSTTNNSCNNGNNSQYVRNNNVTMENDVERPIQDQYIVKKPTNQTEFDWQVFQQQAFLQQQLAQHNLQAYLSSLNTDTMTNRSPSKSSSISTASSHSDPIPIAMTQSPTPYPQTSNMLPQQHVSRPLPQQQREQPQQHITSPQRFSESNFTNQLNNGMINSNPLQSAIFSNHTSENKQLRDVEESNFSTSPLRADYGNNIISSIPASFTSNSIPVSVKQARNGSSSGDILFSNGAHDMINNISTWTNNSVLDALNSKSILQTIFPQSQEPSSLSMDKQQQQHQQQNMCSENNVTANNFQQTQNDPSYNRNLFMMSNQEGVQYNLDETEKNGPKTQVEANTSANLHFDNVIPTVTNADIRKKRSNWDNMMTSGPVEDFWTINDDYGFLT
row,Sequence,PBM E-score
1,ATCCCGGC,0.391
2,GCCGCCGA,0.338
3,AAGCGTTG,-0.256
4,AATCCGAC,0.402
5,CCATCGGC,0.282
6,CGACCACG,0.0345
7,CGGAATCA,0.39
8,CCTTCGGC,0.112
9,ACTGCATC,-0.142
10,AACACAAT,-0.152
11,TCTGCACA,0.0219
12,TCAGCACA,-0.175
13,CCCAATAA,-0.0977
14,TACTCATA,-0.285
15,ACCGAAGA,0.183
16,ACTGCTCT,-0.15
17,GGACACCA,0.0663
18,CATCTAAC,-0.0951
19,TCTCCTAA,-0.144
20,ATGCAAGA,-0.214
21,CATCGGTA,0.261
22,CCCGGCGC,0.338

row,Sequence,PBM E-score
1,CGGAATAG,0.391
2,AGCCGGCG,0.372
3,GCGGAGCA,0.376
4,AGCCGTAT,-0.0908
5,GCCGGATA,0.4
6,CGCCGAAG,0.365
7,AAGGAGAA,-0.0157
8,CAGGAACA,-0.157
9,CCGCGCCA,0.182
10,CGGGAACA,0.192
11,GCCTATAA,-0.116
12,ATGCTGGC,-0.147
13,CGGCATTA,0.405
14,GGGATGCA,-0.0857
15,AAGGCCGC,0.188
16,AAGGCCGT,0.142
17,ACTCGGAG,0.428
18,ATCCGGCG,0.432
19,GCGCATAA,-0.0332
20,TCTCGGCA,0.266
21,AGCCGGAT,0.404
22,CTTTCGGC,0.239

row,Sequence,PBM E-score
1,GACTCCGC,0.426
2,CGCGTGGC,-0.00486
3,CTTCCGGA,0.451
4,CCCTCCCA,0.0446
5,CTGGGATC,-0.101
6,CGCCGTAC,0.163
7,GTTTCGTA,0.0178
8,CATAGGAC,-0.146
9,TACTTTAA,-0.122
10,ACCGGAGT,0.481
11,CTTCCGCC,0.343
12,CCAACAAA,-0.142
13,GTACTTTA,-0.191
14,CGTCGTAG,0.00558
15,GATCCGTA,0.158
16,CTCCGTAA,0.41
17,GGTCCGCA,0.278
18,CCCCGGGA,0.378
19,ACGAGGAA,-0.0559
20,CGACTGAC,-0.171
21,AAGATGGT,-0.0478
22,TCGCCAGA,-0.26

row,Sequence,PBM E-score
1,ATACCGTC,0.153
2,CGTATGCC,0.107
3,CAATTCCC,0.19
4,AATTCCTG,0.0336
5,CGGGCTGC,0.118
6,ACCGGGAT,0.388
7,ATCGCCGG,0.421
8,CCGGAGGC,0.433
9,CGTCCGAG,0.296
10,CCGGAGAC,0.444
11,CAGGCCGG,0.176
12,CGGAACTC,0.409
13,ACGCTCCT,-0.237
14,CTTCGCAC,-0.164
15,CCCATCTC,0.0175
16,ATCGCCGA,0.373
17,CGGATGTA,0.307
18,AACGGAAA,0.374
19,TATTGAAA,0.0175
20,AGCTCCAA,-0.207
